Structures are written as SMILES. Records with an inconclusive call do not appear. Entries that show only a call come without a potency. Activity calls are given as the source filed them. The call rests on the fitted dose curve; in most records, active means well fitted inhibition curve with a large enough effect; inconclusive means small, poorly fitted or top-dose-only effect; inactive means no such curve, though single readings can be large or run the other way.
Potency means the concentration at half of the fitted maximal effect.

A short description of this test: P-glycoprotein substrates identified in KB-3-1 adenocarcinoma cell line, qHTS therapeutic library screen (AID 1346986). Further: nearly all actives have a fitted effect of over 60% in size.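 Further: potency is for cytotoxicity meaning loss of cell viability.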 As to conditions: KB-3-1 parental cells viability, CellTiter-Glo, 72 h; series mostly up to 44.5 µM; activity change, negative = cytotoxicity: at the top concentration. In outline: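 KB-3-1 parental and colchicine-selected P-gp-overexpressing KB-8-5-11 cells (colchicine omitted during assay), 500 cells/well, dosed in dose-response for 72 h at 37 °C; CellTiter-Glo luminescence. Cytotoxic: curve class -1.1 to -2.4, max response >50%, AC50 < 10 uM.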
(In general: Quantitative high-throughput screening tests each substance at several concentrations.)
For `C=CC1(C)CC(O)C2(CCC3C(C)(C(=O)O)CCCC3(C)C2=O)C1` (centres undefined), the outcome was inactive.

Turning to `O=C(/C=C/c1c(C(=O)O)[nH]c2cc(Cl)cc(Cl)c12)Nc1ccccc1`, the result was inactive.

Regarding `O=C(c1ccc(C#Cc2cccc(F)c2)cn1)N1CC2CC2C1` (centres undefined), the outcome was inactive.

For `CC1(CO)CC[C@]2(C(=O)O[C@@H]3O[C@H](CO)[C@@H](O)[C@H](O)[C@H]3O)CC[C@]3(C)C(=CCC4[C@@]5(C)C[C@H](O)[C@H](O[C@@H]6OC[C@@H](O)[C@H](O)[C@H]6O)[C@@](C)(CO)C5CC[C@]43C)C2C1` (some centres undefined), the outcome is “inactive [at 9.29 µM]”.

Turning to `O=C(C1CC1)N1CC[C@@H](Cc2n[nH]c(=O)n2-c2ccc(-c3ccc4occc4c3)cc2)C1`, the “outcome” value was “inactive [at 17.4 µM]”.

With `CC(=O)O[C@@H]1[C@H](O[C@@H]2OC[C@](O)(CO)[C@H]2O)[C@@H](O[C@@H]2O[C@@H](C)[C@H](O)[C@@H](O)[C@H]2O)[C@H](OC(=O)[C@]23CCC(C)(C)C[C@H]2C2=CCC4[C@@]5(C)C[C@H](O)[C@H](O[C@@H]6O[C@H](C(=O)O)[C@@H](O)[C@H](O)[C@H]6O)[C@@](C)(C(=O)O)C5CC[C@@]4(C)[C@]2(C)CC3)O[C@@H]1C` (some centres undefined), the outcome was “inactive [at 9.29 µM]”.

`CC(C)(O)/C=C1/C(=O)C(C)(C)C(=O)C(C)(C)C1(O)O[C@@H]1O[C@H](COC(=O)c2cc(O)c(O)c(O)c2)[C@@H](O)[C@H](O)[C@H]1O` (some centres undefined): the “outcome” value is “inactive [at 17.4 µM]”.

As for `C[C@@H]1C[C@H](O[C@@H]2O[C@H](CO[C@@H]3OC[C@](O)(CO)[C@H]3O)[C@@H](O)[C@H](O)[C@H]2O)CC(C)(C)[C@H]1/C=C/[C@@H](C)O`, the “outcome” value is “inactive [at 17.4 µM]”.

As to `O=C(NC[C@H](O)CN1CCc2ccccc2C1)c1cc(NC2COC2)ncn1`, the result was inactive.

With `CC1CC(O)CC(C)(C)C1(O)CCO` (centres undefined), the “outcome” value is “inactive [at 93.4 µM]”.

As for `C[C@@H]1O[C@@H](O[C@H]2[C@H](OC(C#N)c3ccc(O)cc3)O[C@H](CO)[C@@H](O)[C@@H]2O)[C@H](O)[C@H](O)[C@H]1O` (some centres undefined), the “outcome” value is “inactive [at 17.4 µM]”.

With `CC1=C(CC(=O)O)c2cc(F)ccc2C1=Cc1ccc(S(C)(=O)=O)cc1`, the result was inactive.

Consider `C[C@@H]1O[C@@H](O[C@H]2[C@H](OC(=O)C34CCC(C)(C)CC3C3=CCC5C6(C)CC(O)C(O[C@@H]7O[C@H](CO)[C@@H](O)[C@H](O)[C@H]7O)C(C)(C(=O)O)C6CCC5(C)C3(CO)CC4)O[C@H](C)[C@H](O)[C@@H]2O)[C@H](O)[C@H](O)[C@H]1O[C@@H]1OC[C@@H](O)[C@H](O)[C@H]1O` (some centres undefined), for which the outcome is “inactive [at 9.29 µM]”.

With `CCN[C@@H]1C[C@H](N)[C@@H](O[C@H]2OC(CN)=CC[C@H]2N)[C@H](O)[C@H]1O[C@H]1OC[C@](C)(O)[C@H](NC)[C@H]1O`, the outcome was inactive.

`CC1(C)C(=O)N2c3ccccc3[C@]3(CC(n4cnc5ccccc5c4=O)C(=O)O3)[C@H]2N1O` (some centres undefined): the “outcome” value was “inactive [at 17.4 µM]”.

Turning to `CC(C#N)C(C)O[C@@H]1O[C@H](CO)[C@@H](O)[C@H](O)[C@H]1O` (some centres undefined), the result was inactive.

With `Nc1nonc1C(=Nc1ccc(F)c(Cl)c1)NO`, the outcome was inactive.

With `C=C1C2=CC(O)C(C)C1(C)CC/C(C)=C/CCC1(C)OC1C2=O` (centres undefined), the outcome was inactive.

On to `Cc1c(-c2ccnn2C)cc(C(=O)NCc2ccc(S(C)(=O)=O)cn2)c(=O)n1-c1cccc(C(F)(F)F)c1`, for which the result was inactive.

With `Clc1ccc2c(c1)C1=NCCN1c1c(-c3noc(C4CC4)n3)ncn1-2`, the outcome was inactive.

With `CC1CCC2(O1)C(C)(C)CC(O[C@@H]1O[C@H](CO[C@@H]3OC[C@](O)(CO)[C@H]3O)[C@@H](O)[C@H](O)[C@H]1O)CC2(C)O` (some centres undefined), the “outcome” value was “inactive [at 17.4 µM]”.

Regarding `CCC(CCO[C@@H]1O[C@H](CO[C@H]2OC[C@](O)(CO)[C@H]2O)[C@@H](O)[C@H](O)[C@H]1O)C(C)(C)O` (some centres undefined), the “outcome” value was “inactive [at 17.4 µM]”.

As to `CC1(C)CC[C@]2(C(=O)O)CC[C@]3(C)C(=CCC4[C@@]5(C)CC[C@H](O[C@@H]6O[C@H](C(=O)O)[C@@H](O)[C@H](O)[C@H]6O)C(C)(CO)C5CC[C@]43C)C2C1` (some centres undefined), the “outcome” value is “inactive [at 17.4 µM]”.

Regarding `O=C1N(CC2CCCCN2)CCN1c1ccccc1` (centres undefined), the outcome was inactive.

For `Cc1cc(N2CCCCC2)nc2ccccc12`, the result was inactive.

For the molecule `CC1CCC2C(C(=O)O)=CC3C(O)C(C)(C)CC123` (centres undefined), the result was inactive.

For the molecule `Cc1nc2c(-c3cnc(N)nc3)nc(N3CCOCC3)nc2n1C(C)C`, the Potency was 259 nM (active).

As for `O=C1NC(=Nc2ccccc2F)S/C1=C\c1ccc(C(=O)O)cc1`, the outcome was inactive.

With `COCCN(C)Cc1ccc2nc3sc(C(=O)N(C)C4CCCCC4)cn3c2c1`, the result was inactive.

These data come from PubChem BioAssay (NCATS).
